Compound activity (PubChem BioAssay)
ALR inh – blocks human ALR sulfhydryl oxidase activity; P55789; purified ALR, DTT oxidation, H2O2 HRP-luminol luminescence; inhibition, % (test concentration not listed); hit rate 3.8% among 290,000; AID 485317;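 active = mean replicate inhibition above about 79%, with every replicate also reaching it, limit read from the data; inconclusive = only one of the two criteria met; inactive = mean below limit and not every replicate reaching it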
IDE cell activ – activators of human insulin-degrading enzyme in cells | P14735 | activation, % at 5.96 µM | AID 493087 | hit rate 0.073% among 340,000 | HEK cells, FAbeta-B cleavage, fluorescence polarization; 0% vehicle, 100% cell-free pure enzyme wells;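 active = activation above the mean of all tested compounds plus 3 SD, set per screening campaign, cut at about 17% in these data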
Target sequence (P14735 whole entry, looked up): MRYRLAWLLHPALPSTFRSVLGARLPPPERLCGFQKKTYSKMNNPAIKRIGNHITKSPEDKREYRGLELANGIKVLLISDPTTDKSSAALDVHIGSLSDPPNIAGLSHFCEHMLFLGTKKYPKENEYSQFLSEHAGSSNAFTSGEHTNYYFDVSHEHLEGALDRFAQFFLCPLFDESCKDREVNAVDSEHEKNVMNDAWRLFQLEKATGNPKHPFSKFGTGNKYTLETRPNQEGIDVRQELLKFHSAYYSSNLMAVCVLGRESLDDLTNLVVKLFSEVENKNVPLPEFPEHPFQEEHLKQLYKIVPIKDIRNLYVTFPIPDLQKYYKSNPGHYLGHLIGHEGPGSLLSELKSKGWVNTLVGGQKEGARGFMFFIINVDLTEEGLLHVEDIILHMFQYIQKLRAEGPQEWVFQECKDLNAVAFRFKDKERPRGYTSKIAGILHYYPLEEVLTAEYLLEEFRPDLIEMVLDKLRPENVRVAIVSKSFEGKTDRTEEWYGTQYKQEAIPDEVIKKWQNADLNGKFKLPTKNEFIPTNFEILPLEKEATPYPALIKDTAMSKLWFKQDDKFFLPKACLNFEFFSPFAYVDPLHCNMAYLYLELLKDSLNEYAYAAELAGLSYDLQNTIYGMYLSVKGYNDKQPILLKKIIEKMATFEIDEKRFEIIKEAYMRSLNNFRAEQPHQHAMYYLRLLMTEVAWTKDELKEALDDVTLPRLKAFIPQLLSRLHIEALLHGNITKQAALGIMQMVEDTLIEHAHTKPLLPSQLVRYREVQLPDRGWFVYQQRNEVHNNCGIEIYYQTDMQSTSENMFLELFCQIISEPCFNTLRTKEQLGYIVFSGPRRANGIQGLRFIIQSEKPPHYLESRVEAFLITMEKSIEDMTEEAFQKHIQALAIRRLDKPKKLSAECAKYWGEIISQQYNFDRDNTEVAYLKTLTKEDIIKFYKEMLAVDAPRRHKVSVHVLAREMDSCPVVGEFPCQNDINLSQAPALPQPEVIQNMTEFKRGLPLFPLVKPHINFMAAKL
CaV13 FRET inh – Primary screen for inhibitors of IQ motif and Ca2+-dependent inactivation inhibitor domain binding in CACNA1D, Förster resonance energy transfer in living cells, …; HEK cells, CFP/YFP FRET ICDI-IQ, plate reader, 10 min; percent FRET-ratio fall versus neutral wells; inhibition, % at 12.3 µM; hit rate 0.098% among 340,000;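 active = mean replicate inhibition of at least 30% and at least 1% of replicates passing that level; inconclusive = only one of the two criteria is met; inactive = neither criterion is met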;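 also: 0% = median of the neutral control wells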
IDE inh – cellular human IDE inhibition; AID 434962; HEK cells, FAbetaB cleavage, fluorescence polarization; hit rate 0.41% among 320,000; inhibition, % at 5.59 µM;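 active = percent inhibition above the average of all tested compounds plus 3 SD, set per screening campaign, cut at about 16% in these data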;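 also: IDE supplied by intact live HEK cells; FP after avidin binding of uncleaved biotin substrate so inhibition keeps polarization high; 0% = DMSO wells and 100% = 60 µM reference IDE inhibitor Ii1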
PolyA inh – inhibitors of polyadenylation in S. cerevisiae; S. cerevisiae SKY197-pL101 polyadenylation reporter, beta-gal luminescence; efflux-impaired pdr1/pdr3 knockout yeast; score 100 = 6 SD above DMSO; hit rate 0.02% among 300,000; activity score, % at 12 µM;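 active = lowest replicate activity score at least 50, where 100 means six control SD above control mean; inconclusive = lowest score under 50 but half or more replicates reach 50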;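 also: yeast exposed to compound for 9 h at 30 °C; higher score means more reporter readthrough which indicates perturbed polyadenylation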
PfM18AAP inh – blocks P. falciparum M18 aspartyl aminopeptidase | recombinant PfM18AAP, H-Glu-NHMec fluorogenic cleavage | inhibition, % at 7.35 µM | hit rate 1.2% among 290,000;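 active = inhibition above the campaign mean inhibition over all tested compounds plus 3 SD, cut at about 28% in these data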;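 also: 0% = plate median of test compound wells and 100% = 2 mM ZnCl2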
* marks the source's active call; other numbers are inactive results; ? = inconclusive; · = no result given; + = active, no number. Compounds with a hit are over-represented: about 4.1% of the library has one in this group of screens.

SMILES	ALR inh	IDE cell activ	CaV13 FRET inh	IDE inh	PolyA inh	PfM18AAP inh
COC(=O)c1c(NC(=O)C2CC=CCC2C(=O)O)sc(C(N)=O)c1C (stereo unspecified)	99*	0	-5	2	-1	-5
Cn1cnnc1SCC(=O)Nc1ccc(Oc2ccccc2)cc1	1	-1	·	7	12	-7
Cc1cccc(-c2nc(CSc3nc4c(c(=O)[nH]3)CCC4)c(C)o2)c1	99*	7	-6	0	1	-8
Cc1cc(C(=O)CN2C(=O)C(=O)N(Cc3ccccc3)C2=O)c(C)n1-c1ccc2c(c1)OCCO2	-7	5	1	2	-5	0
COc1ccc(C(=O)N2CCN=C2SCc2cccnc2)cc1OC	100*	4	15	2	13	4
[N-]=[N+]=NC(c1ccccc1)C(NC(=O)c1cc(C(F)(F)F)cc(C(F)(F)F)c1)c1ccccc1 (stereo unspecified)	·	·	-5	·	·	·
CCCCCCc1cc2cc(S(=O)(=O)c3ccc(F)cc3)c(=O)oc2cc1O	-4	1	53*	1	7	1
COc1ccc(CN(CC2CCC(C(=O)O)CC2)C(=S)Nc2ccccc2OC)cc1 (stereo unspecified)	·	-3	0	1	2	2
C#CCOCCOCCOCCNc1nc(N2CCN(C(=O)CCCCCCCCCCNC(=O)[C@H]([C@@H](C)CC)n3cc(CCCCN=C(N)N)nn3)CC2)nc(N2CCN(C(=O)CCCCCCCCCCNC(=O)[C@H](CCCCN)n3cc(C)nn3)CC2)n1	-30	·	·	-4	·	·
COc1ccc(C)cc1NC(=O)C(=O)NNC(=O)c1ccco1	·	3	-5	8	-9	-7
COc1cnc(-c2ccccn2)nc1Oc1ccccc1Cl	98*	2	-4	-4	-31	-4
COc1ccc(Nc2cccc(Cl)c2)c(C(=O)O)c1	98*	6	-3	2	1	2
Cc1cc(C(=O)N/N=C/c2ccc3c(c2)OCO3)c(C)o1	95*	1	1	-3	-9	-10
COc1ccc(NC(=O)CSc2nnc(-c3ccncc3)n2CC2CCCO2)c(OC)c1 (stereo unspecified)	-4	3	-5	4	16	-7
COc1cccc(OC)c1C(=O)N1CCN=C1SCc1cccnc1	99*	-4	-4	5	7	5
C(=NN1CCCCCC1)c1ccccc1	·	-2	-6	·	·	·
COCC(=O)c1[nH]c2ccccc2c1C	92*	1	-3	3	-1	3
CCOC(=O)/C(=N\Nc1cc(C(F)(F)F)ccc1Cl)N(CC)CC	0	3	-3	3	4	-2
CCn1c(SCC(=O)Nc2nncs2)nnc1-c1ccco1	·	0	-4	5	9	21
CC1(C)CN(c2ccccc2)N(C(=O)c2ccc(C#N)cc2)C1=O	85*	7	-3	5	14	-2
O=C(NC(=S)NCc1nc2ccccc2[nH]1)c1ccccc1F	3	0	-5	9	-10	7
O=C(Nc1ccc2c(c1)OCO2)C1CC(=O)N(c2ccccc2)C1 (stereo unspecified)	·	4	-3	2	7	-2
O=C(Cc1coc2cc(O)ccc12)NNC(=O)c1cccs1	99*	0	-11	-2	·	·
CCOC(=O)C1CCN(C2=NC(=O)/C(=C/c3ccccc3OC)S2)CC1	-4	-1	-18	-10	-5	-8
Cc1cc(C(=O)Nc2sc3c(c2C#N)CCCC3)no1	97*	2	-8	2	-1	5
SMILES	ALR inh	IDE cell activ	CaV13 FRET inh	IDE inh	PolyA inh	PfM18AAP inh
CCCCn1nnnc1SCC(=O)c1cc(Cl)ccc1OC	32	-5	-5	3	-4	5
Cc1cnc(C(=O)OCC(=O)Nc2oc(-c3ccccc3)c(-c3ccccc3)c2C#N)cn1	97*	-1	-4	-4	12	8
C=CCOc1ccc(/C=N/NC(=O)C(=O)N2CCCCCC2)cc1OC	·	5	-4	3	0	-2
CCN(CC)c1ccc(/C=N/NC(=O)C2CC2)cc1	100*	5	-11	6	-12	15
COc1ccc(Nc2ccnc(Nc3ccc(OC)cc3)n2)cc1	98*	3	-3	-1	-2	-1
Cc1cc(-c2ccc(/C=N/n3cnnc3)o2)ccc1Cl	0	-1	-6	2	-6	16
O=C(CNS(=O)(=O)c1ccc2ccccc2c1)OCc1csc(-c2ccccc2)n1	99*	0	-7	-2	-9	5
O=C1OC(c2ccccc2)/C(=C(/O)c2ccc(Cl)cc2)C1=O (stereo unspecified)	98*	1	-3	2	19	12
